This note sets out measurements from the supplement of paper PMC10849652.

Common to all, as to test: log2 fold change, soluble protein after heating vs DMSO (PISA); higher = thermal stabilisation; K562 lysate, 10 uM; active = over 0.2 and 3.5 SD of the protein, either way, in both replicates (recomputed)
Compound in assay [1]: NCC(=O)Nc1ccc(-n2nc(C(F)(F)F)cc2-c2ccc3c(ccc4ccccc43)c2)cc1
The method in brief:
(§1)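 Values give the log-two fold change in thermal stability against solvent controls, from duplicates. Crude K562 extract at 1 mg/mL protein, made by dounce homogenisation in PBS pH 7.4 with 1 mM MgCl2, was treated with 10 μM compound for 30 min. After 3 min heating across 48°C-58°C, aliquots were pooled, adjusted to 0.5% NP-40 at 4°C and centrifuged at 21,000xg for 90 min. The supernatant was measured by TMTpro 16plex LC-MS/MS with channel sums equalised.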

Compound in assay [2]: O=C(CCCCCCC(=O)Nc1ccccc1)NO [vorinostat]
The method in brief:
as §1

Compound in assay [3]: O=C(O)c1ccc2c(c1)nc(Nc1cccc(Cl)c1)c1ccncc12 [silmitasertib]
The method in brief: as §1

Compound in assay [4]: O=C1NC(=O)C(c2cnc3ccccn23)=C1c1cn2c3c(cc(F)cc13)CN(C(=O)N1CCCCC1)CC2
The gist of the method: as §1

Compound in assay [5]: c1cn2cc(-c3ccc4cn[nH]c4c3)nc(Nc3ccc(N4CCOCC4)cc3)c2n1 [entospletinib]
The gist of the method: as §1

The full data set covers some 8,800 targets. This sample favours those with a hit. About 0.5% of all pairs of compound and target were hits. Unmarked numbers belong to inactive results.

Sequence of UniProt O75446 (O75446 whole entry, looked up): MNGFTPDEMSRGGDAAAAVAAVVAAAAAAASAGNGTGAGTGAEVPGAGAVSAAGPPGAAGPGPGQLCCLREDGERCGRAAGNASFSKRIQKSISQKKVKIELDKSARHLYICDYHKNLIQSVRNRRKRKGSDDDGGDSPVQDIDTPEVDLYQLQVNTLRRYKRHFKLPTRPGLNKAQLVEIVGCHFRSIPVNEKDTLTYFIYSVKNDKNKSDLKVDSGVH
Sequence of UniProt Q8WXA3 (Q8WXA3 whole entry, looked up): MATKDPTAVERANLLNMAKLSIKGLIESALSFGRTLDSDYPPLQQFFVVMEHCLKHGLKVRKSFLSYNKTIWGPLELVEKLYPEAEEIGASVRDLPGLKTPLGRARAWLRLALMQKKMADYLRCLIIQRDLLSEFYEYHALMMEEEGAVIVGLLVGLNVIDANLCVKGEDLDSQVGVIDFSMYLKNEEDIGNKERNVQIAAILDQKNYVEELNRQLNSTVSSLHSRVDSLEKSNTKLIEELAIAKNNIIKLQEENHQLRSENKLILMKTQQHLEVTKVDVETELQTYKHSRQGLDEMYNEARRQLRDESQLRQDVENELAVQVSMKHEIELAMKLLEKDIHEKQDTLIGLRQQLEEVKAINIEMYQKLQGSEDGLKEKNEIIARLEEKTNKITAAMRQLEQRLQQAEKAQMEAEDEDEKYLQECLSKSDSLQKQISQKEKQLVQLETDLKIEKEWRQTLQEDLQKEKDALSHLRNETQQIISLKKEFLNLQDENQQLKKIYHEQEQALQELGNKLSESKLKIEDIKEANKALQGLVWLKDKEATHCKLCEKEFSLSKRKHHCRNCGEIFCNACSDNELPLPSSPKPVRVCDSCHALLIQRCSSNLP
Sequence of UniProt P19793 (P19793 whole entry, looked up): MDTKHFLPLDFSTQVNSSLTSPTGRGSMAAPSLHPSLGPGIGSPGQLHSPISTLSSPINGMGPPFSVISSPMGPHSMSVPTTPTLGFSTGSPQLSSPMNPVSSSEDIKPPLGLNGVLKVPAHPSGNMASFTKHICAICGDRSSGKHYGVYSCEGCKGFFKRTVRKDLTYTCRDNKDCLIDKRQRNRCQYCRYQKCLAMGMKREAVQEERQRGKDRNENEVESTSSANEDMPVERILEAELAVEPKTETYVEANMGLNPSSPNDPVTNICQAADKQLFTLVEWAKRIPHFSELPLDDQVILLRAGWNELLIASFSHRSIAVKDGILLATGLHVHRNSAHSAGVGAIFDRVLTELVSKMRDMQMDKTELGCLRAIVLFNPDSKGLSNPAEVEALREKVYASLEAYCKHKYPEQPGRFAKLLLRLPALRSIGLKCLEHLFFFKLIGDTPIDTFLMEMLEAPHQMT
Sequence of UniProt Q9P0K7 (Q9P0K7 whole entry, looked up): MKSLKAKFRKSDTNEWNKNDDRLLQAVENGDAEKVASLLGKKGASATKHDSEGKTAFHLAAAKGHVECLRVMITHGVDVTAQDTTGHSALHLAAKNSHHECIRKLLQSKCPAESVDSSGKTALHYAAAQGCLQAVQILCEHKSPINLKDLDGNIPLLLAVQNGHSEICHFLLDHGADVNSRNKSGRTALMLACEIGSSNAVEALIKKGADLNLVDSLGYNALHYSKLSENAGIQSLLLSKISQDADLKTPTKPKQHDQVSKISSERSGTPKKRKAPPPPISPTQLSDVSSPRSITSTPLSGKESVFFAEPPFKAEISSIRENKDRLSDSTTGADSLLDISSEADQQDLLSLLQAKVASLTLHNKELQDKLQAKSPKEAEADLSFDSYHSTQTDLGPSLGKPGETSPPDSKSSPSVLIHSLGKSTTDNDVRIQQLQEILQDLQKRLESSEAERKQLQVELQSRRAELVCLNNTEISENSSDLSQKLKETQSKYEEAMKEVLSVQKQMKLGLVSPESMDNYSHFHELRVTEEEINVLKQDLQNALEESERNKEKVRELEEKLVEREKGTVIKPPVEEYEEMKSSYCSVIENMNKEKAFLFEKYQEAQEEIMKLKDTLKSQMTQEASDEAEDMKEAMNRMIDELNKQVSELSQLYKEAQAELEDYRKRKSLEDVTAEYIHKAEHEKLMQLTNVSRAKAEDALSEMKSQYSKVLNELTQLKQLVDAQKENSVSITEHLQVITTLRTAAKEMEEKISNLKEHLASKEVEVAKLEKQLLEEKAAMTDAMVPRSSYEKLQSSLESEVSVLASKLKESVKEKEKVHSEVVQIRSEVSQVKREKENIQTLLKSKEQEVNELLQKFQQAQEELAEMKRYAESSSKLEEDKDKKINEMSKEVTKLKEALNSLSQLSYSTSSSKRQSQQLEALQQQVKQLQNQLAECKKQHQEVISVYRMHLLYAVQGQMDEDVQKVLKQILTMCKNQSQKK
Sequence of UniProt P54136 (P54136 whole entry, looked up): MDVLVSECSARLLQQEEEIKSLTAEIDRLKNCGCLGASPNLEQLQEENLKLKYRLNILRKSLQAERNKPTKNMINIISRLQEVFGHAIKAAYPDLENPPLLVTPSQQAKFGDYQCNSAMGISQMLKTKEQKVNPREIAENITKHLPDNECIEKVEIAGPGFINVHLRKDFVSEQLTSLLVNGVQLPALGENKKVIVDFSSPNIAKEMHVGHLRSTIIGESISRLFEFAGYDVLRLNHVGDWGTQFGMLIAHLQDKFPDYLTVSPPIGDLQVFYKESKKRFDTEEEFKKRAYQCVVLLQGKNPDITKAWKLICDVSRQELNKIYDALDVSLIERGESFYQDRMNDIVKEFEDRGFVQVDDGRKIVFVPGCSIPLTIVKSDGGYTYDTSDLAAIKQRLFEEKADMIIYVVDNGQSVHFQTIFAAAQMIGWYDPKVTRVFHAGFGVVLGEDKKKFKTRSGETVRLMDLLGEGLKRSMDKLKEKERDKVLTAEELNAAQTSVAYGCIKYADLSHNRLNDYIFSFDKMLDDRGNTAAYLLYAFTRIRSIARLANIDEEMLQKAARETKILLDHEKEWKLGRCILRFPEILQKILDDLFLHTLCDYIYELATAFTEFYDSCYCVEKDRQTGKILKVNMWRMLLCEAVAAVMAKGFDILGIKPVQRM
Sequence of UniProt Q9BUV8 (Q9BUV8 whole entry, looked up): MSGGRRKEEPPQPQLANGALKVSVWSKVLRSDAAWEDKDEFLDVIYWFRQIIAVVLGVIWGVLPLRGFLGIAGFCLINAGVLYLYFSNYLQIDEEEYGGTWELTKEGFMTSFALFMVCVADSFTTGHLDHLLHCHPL
Sequence of UniProt Q7L523 (Q7L523 whole entry, looked up): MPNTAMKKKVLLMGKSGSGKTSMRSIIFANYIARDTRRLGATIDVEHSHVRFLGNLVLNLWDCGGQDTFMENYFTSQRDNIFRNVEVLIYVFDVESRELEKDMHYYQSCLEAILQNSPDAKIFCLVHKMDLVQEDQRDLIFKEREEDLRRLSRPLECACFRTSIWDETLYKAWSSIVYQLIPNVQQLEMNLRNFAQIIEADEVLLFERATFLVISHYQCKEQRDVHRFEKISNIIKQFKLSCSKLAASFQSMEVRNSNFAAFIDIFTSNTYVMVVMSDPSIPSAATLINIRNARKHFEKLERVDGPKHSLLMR
Sequence of UniProt Q8NC44 (Q8NC44 whole entry, looked up): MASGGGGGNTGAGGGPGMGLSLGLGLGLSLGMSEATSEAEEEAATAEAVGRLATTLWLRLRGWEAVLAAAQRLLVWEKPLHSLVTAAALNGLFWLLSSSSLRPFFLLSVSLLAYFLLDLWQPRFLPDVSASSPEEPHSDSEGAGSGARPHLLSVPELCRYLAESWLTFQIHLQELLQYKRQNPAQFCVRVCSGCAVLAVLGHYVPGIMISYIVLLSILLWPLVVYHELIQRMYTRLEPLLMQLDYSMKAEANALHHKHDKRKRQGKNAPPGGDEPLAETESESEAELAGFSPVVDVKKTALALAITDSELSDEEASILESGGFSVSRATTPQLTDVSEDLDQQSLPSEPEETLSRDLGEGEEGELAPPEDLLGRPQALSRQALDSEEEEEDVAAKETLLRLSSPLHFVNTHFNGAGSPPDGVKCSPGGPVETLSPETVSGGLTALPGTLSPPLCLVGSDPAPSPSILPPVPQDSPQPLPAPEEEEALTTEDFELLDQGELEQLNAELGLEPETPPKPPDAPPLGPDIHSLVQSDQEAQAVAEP
Sequence of UniProt P58004 (P58004 whole entry, looked up): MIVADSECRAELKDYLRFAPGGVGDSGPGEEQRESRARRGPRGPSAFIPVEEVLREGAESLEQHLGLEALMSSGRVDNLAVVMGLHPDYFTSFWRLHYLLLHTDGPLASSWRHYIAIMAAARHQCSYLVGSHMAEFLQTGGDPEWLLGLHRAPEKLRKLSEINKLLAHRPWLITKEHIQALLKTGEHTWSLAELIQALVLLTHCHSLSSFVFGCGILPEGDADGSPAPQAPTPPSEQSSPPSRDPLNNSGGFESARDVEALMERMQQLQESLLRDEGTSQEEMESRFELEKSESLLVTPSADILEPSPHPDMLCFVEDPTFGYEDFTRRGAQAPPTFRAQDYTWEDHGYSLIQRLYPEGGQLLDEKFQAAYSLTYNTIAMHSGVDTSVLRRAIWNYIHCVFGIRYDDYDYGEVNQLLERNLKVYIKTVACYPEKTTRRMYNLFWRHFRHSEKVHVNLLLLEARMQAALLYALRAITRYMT
Sequence of UniProt Q02094 (Q02094 whole entry, looked up): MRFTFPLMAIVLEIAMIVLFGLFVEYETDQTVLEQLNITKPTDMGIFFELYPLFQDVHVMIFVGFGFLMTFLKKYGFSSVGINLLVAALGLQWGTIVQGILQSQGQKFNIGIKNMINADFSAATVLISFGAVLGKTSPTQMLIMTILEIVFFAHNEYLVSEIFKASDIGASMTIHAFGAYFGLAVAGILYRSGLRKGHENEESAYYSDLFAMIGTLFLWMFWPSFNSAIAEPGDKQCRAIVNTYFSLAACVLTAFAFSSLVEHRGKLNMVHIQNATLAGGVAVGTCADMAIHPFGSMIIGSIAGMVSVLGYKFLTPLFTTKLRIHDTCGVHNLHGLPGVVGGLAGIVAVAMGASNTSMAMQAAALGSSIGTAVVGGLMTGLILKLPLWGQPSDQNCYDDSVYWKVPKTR
Sequence of UniProt Q9Y225 (Q9Y225 whole entry, looked up): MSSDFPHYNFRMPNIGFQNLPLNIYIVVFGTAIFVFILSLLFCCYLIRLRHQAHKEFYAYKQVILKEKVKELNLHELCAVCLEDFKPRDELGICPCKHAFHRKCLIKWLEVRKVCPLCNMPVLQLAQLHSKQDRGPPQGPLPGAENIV

As for RAI14 isoform 2 (UniProt Q9P0K7), the log2 fold change in assay [1] was 0.005; in assay [2] it was -0.254 (active); in assay [3] it was 0.022; in assay [4], 0.015; in assay [5], -0.003.

Regarding RRAGA (UniProt Q7L523), the log2 fold change in assay [1] was -0.007; in assay [2], 0.099; in assay [3], 0.039; in assay [4], -0.015; in assay [5] it was 0.05.

As for RCOR3 isoform 3 (UniProt Q9P2K3), the log2 fold change in assay [1] was -0.044; in assay [2] it was -0.206; in assay [3], -0.002; in assay [4] it was -0.01; in assay [5], 0.034.

As for RELN (UniProt P78509), the log2 fold change was 0.016 in assay [1]; 0.088 in assay [2]; -0.049 in assay [3]; 0.006 in assay [4]; -0.037 in assay [5].

Take RMC1 (UniProt Q96DM3): the log2 fold change in assay [1] was 0.008; in assay [2] it was -0.391 (active); in assay [3], 0.017; in assay [4], -0.013; in assay [5] it was 0.037.

For RARS (UniProt P54136), the log2 fold change in assay [1] was -0.004; in assay [2] it was -0.309 (active); in assay [3] it was 0.056; in assay [4], -0.009; in assay [5], 0.024.

On to SEC62 (UniProt Q99442), for which the log2 fold change in assay [1] is 0.036; in assay [2], 0.133; in assay [3], 0.015; in assay [4], 0.007; in assay [5] it was -0.019.

In the case of SDHA (UniProt P31040), the log2 fold change is 0.007 in assay [1]; 0.058 in assay [2]; -0.014 in assay [3]; -0.028 in assay [4]; -0.006 in assay [5].

RHAG (UniProt Q02094): the log2 fold change in assay [1] is 0.031; in assay [2], -0.026; in assay [3], 0.153; in assay [4], 0.015; in assay [5], -0.03.

ROBO2 isoform 3 (UniProt Q9HCK4): the log2 fold change in assay [2] was 0.136; in assay [3] it was -0.019; in assay [4], -0.042.

Take RIC1 (UniProt Q4ADV7): the log2 fold change is -0.053 in assay [1]; -0.193 in assay [2]; 0.057 in assay [3]; -0.06 in assay [4]; 0.045 in assay [5].

Regarding SESN2 (UniProt P58004), the log2 fold change in assay [1] was 0.006; in assay [2], -0.367 (active); in assay [3], 0.066; in assay [4], 0.022; in assay [5] it was 0.073.

On to RETREG2 (UniProt Q8NC44), for which the log2 fold change in assay [1] was -0.058; in assay [2], 0.023; in assay [3], 0.015; in assay [4], -0.007; in assay [5] it was -0.004.

RBM42 (UniProt Q9BTD8): the log2 fold change in assay [1] is 0.19; in assay [2], -0.04; in assay [3], -0.031; in assay [4] it was 0.018; in assay [5], -0.058.

In the case of RXRA (UniProt P19793), the log2 fold change in assay [2] is -0.154; in assay [3] it was 0.07; in assay [4], -0.08.

As for RHBDD1 (UniProt Q8TEB9), the log2 fold change in assay [1] is -0.162; in assay [5], 0.036.

Regarding RNF24 isoform 2 (UniProt Q9Y225), the results for the log2 fold change in assay [2], in assay [3] and in assay [4] were 0.918 (active), -0.117 and 0.016, respectively.

Take RALGAPB isoform 3 (UniProt Q86X10): the log2 fold change in assay [5] was -0.045.

On to ROCK1 (UniProt Q13464), for which the log2 fold change was 0 in assay [1], -0.211 (active) in assay [2], -0.017 in assay [4] and -0.016 in assay [5].

Take RAD54L (UniProt Q92698): the log2 fold change in assay [2] was -1.06 (active); in assay [3] it was 0.065.

For the target RAF1 isoform 2 (UniProt P04049), the log2 fold change in assay [1] was 0.126; in assay [2], -0.304 (active); in assay [3] it was 0.024; in assay [4], 0.068; in assay [5] it was -0.015.

Regarding RAB5IF isoform 5 (UniProt Q9BUV8), the log2 fold change in assay [1] was -0.039; in assay [2], -0.039; in assay [3], -0.007; in assay [5], -0.015.

On to SAP30 (UniProt O75446), for which the log2 fold change in assay [1] was 0.001; in assay [4], -0.024; in assay [5], -0.022.

On to SBF1 isoform 4 (UniProt O95248), for which the log2 fold change in assay [1] is 0.013; in assay [2] it was -0.377 (active); in assay [3], -0.046; in assay [4], 0.056; in assay [5] it was 0.005.

As for RUFY2 isoform 1 (UniProt Q8WXA3), the log2 fold change was -0.009 in assay [1], -0.129 in assay [4] and -0.014 in assay [5].

Turning to RLIM (UniProt Q9NVW2), the log2 fold change in assay [4] is 0.289.

Turning to RPS26P11 (UniProt Q5JNZ5), the log2 fold change is -0.026 in assay [1]; 0.114 in assay [2]; 0.049 in assay [3]; -0.113 in assay [4]; -0.035 in assay [5].

Take SERAC1 (UniProt Q96JX3): the values for the log2 fold change in assay [2], in assay [3] and in assay [5] were 0.236, 0.155 and -0.001, respectively.
